# Source: the supplement of paper PMC12282887
# ± gives the standard deviation of the averaged measurements.
# Assays:
# Experiment in all cases: promoter activity interaction Z-score (Lux/OD deviation from empty-vector control); higher = stronger promoter induction by the compound
# [1] = system: E. coli BW25113 acrABp lux reporter
# Outline: (§1)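 Every compound was given at four 1:2 dilutions, in biological duplicates, to E. coli BW25113 carrying low-copy luxCDABE promoter reporters in wild-type or single-gene deletion backgrounds. Growth in 40 µl LB Lennox in 384-well plates at 37°C was followed by OD600 and luminescence readings every 30 min for 12 h, integrated over 0–8 h for wild type and 1–9 h for deletion strains, with wells below 10% of the median growth value excluded. Scores are Z-transformed residuals of growth-normalised luminescence fitted against a control.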
# [2] = system: E. coli BW25113 micFp lux reporter
# Outline: as §1
# [3] = system: E. coli BW25113 ompFp lux reporter
# Outline: as §1
# [4] = system: E. coli BW25113 robp lux reporter
# Outline: as §1
# [5] = system: E. coli BW25113 soxSp lux reporter
# Outline: as §1
# [6] = system: E. coli BW25113 tolCp lux reporter
# Outline: as §1
# [7] = 0.45 µg/ml, genetic background: wild type
# [8] = 0.45 µg/ml, genetic background: ΔmarA
# [9] = 0.45 µg/ml, genetic background: Δrob
# [10] = 0.45 µg/ml, genetic background: ΔsoxS
# [11] = 0.89 µg/ml, genetic background: wild type
# [12] = 0.89 µg/ml, genetic background: ΔmarA
# [13] = 0.89 µg/ml, genetic background: Δrob
# [14] = 0.89 µg/ml, genetic background: ΔsoxS
# [15] = 1.8 µg/ml, genetic background: wild type
# [16] = 1.8 µg/ml, genetic background: ΔmarA
# [17] = 1.8 µg/ml, genetic background: Δrob
# [18] = 1.8 µg/ml, genetic background: ΔsoxS
# [19] = 3.6 µg/ml, genetic background: wild type
# [20] = 3.6 µg/ml, genetic background: ΔmarA
# [21] = 3.6 µg/ml, genetic background: ΔsoxS
# [22] = 3.6 µg/ml, genetic background: Δrob
compound,measurement,setting,value
O=C1CN(/N=C/c2ccc([N+](=O)[O-])o2)C(=O)N1 [Nitrofurantoin],promoter activity interaction Z-score,[1]; [7],0.0114 ± 0.17
same,promoter activity interaction Z-score,[1]; [8],0.119 ± 1.2
same,promoter activity interaction Z-score,[1]; [9],0.336 ± 0.34
same,promoter activity interaction Z-score,[1]; [10],0.0185 ± 0.49
same,promoter activity interaction Z-score,[1]; [11],-0.124 ± 0.043
same,promoter activity interaction Z-score,[1]; [12],0.483 ± 1.2
same,promoter activity interaction Z-score,[1]; [13],0.267 ± 0.28
same,promoter activity interaction Z-score,[1]; [14],-0.258 ± 0.11
same,promoter activity interaction Z-score,[1]; [15],0.24 ± 0.28
same,promoter activity interaction Z-score,[1]; [16],-0.0961 ± 0.62
same,promoter activity interaction Z-score,[1]; [17],0.562 ± 0.54
same,promoter activity interaction Z-score,[1]; [18],0.221 ± 0.13
same,promoter activity interaction Z-score,[1]; [19],5.63 ± 1.8
same,promoter activity interaction Z-score,[1]; [20],1.31 ± 1.1
same,promoter activity interaction Z-score,[1]; [21],1.31
same,promoter activity interaction Z-score,[2]; [7],-0.201 ± 0.35
same,promoter activity interaction Z-score,[2]; [8],-0.0627 ± 0.036
same,promoter activity interaction Z-score,[2]; [9],-0.0214 ± 0.074
same,promoter activity interaction Z-score,[2]; [10],0.0613 ± 0.061
same,promoter activity interaction Z-score,[2]; [11],-0.0281 ± 0.071
same,promoter activity interaction Z-score,[2]; [12],0.0181 ± 0.016
same,promoter activity interaction Z-score,[2]; [13],0.0629 ± 0.06
same,promoter activity interaction Z-score,[2]; [14],-0.168 ± 0.14
same,promoter activity interaction Z-score,[2]; [15],-0.0112 ± 0.03
same,promoter activity interaction Z-score,[2]; [16],-0.163 ± 0.13
same,promoter activity interaction Z-score,[2]; [17],0.113 ± 0.19
same,promoter activity interaction Z-score,[2]; [18],0.261 ± 0.17
same,promoter activity interaction Z-score,[2]; [19],-0.0667 ± 0.48
same,promoter activity interaction Z-score,[2]; [20],-0.232 ± 0.11
same,promoter activity interaction Z-score,[2]; [22],1.15 ± 0.47
same,promoter activity interaction Z-score,[2]; [21],0.96
same,promoter activity interaction Z-score,[3]; [7],-0.15 ± 0.13
same,promoter activity interaction Z-score,[3]; [8],-0.453 ± 0.32
same,promoter activity interaction Z-score,[3]; [9],-0.0497 ± 0.041
same,promoter activity interaction Z-score,[3]; [10],0.0722 ± 0.049
same,promoter activity interaction Z-score,[3]; [11],-0.0847 ± 0.24
same,promoter activity interaction Z-score,[3]; [12],-0.089 ± 0.056
same,promoter activity interaction Z-score,[3]; [13],-0.35 ± 0.18
same,promoter activity interaction Z-score,[3]; [14],-0.556 ± 0.079
same,promoter activity interaction Z-score,[3]; [15],-0.226 ± 0.099
same,promoter activity interaction Z-score,[3]; [16],-0.21 ± 0.076
same,promoter activity interaction Z-score,[3]; [17],0.603 ± 0.17
same,promoter activity interaction Z-score,[3]; [18],0.0583 ± 0.32
same,promoter activity interaction Z-score,[3]; [19],-2.5
same,promoter activity interaction Z-score,[3]; [20],1.3 ± 0.68
same,promoter activity interaction Z-score,[3]; [22],3.89
same,promoter activity interaction Z-score,[3]; [21],-0.534
same,promoter activity interaction Z-score,[4]; [7],0.114 ± 0.034
same,promoter activity interaction Z-score,[4]; [8],0.455 ± 0.074
same,promoter activity interaction Z-score,[4]; [9],0.575 ± 0.24
same,promoter activity interaction Z-score,[4]; [10],0.737 ± 0.98
same,promoter activity interaction Z-score,[4]; [11],0.053 ± 0.093
same,promoter activity interaction Z-score,[4]; [12],1.12 ± 0.13
same,promoter activity interaction Z-score,[4]; [13],-0.308 ± 0.14
same,promoter activity interaction Z-score,[4]; [14],0.326 ± 0.87
same,promoter activity interaction Z-score,[4]; [15],-0.109 ± 0.28
same,promoter activity interaction Z-score,[4]; [16],-0.423 ± 0.23
same,promoter activity interaction Z-score,[4]; [17],-0.197 ± 0.6
same,promoter activity interaction Z-score,[4]; [18],0.0845 ± 0.42
same,promoter activity interaction Z-score,[4]; [19],-0.125 ± 0.22
same,promoter activity interaction Z-score,[4]; [20],-0.424 ± 0.58
same,promoter activity interaction Z-score,[4]; [21],0.453 ± 1.5
same,promoter activity interaction Z-score,[5]; [7],0.0106 ± 0.12
same,promoter activity interaction Z-score,[5]; [8],-0.137 ± 0.086
same,promoter activity interaction Z-score,[5]; [9],-0.0668 ± 0.14
same,promoter activity interaction Z-score,[5]; [10],0.0402 ± 0.15
same,promoter activity interaction Z-score,[5]; [11],0.102 ± 0.0085
same,promoter activity interaction Z-score,[5]; [12],0.0915 ± 0.093
same,promoter activity interaction Z-score,[5]; [13],0.0454 ± 0.22
same,promoter activity interaction Z-score,[5]; [14],0.0812 ± 0.0067
same,promoter activity interaction Z-score,[5]; [15],0.0189 ± 0.12
same,promoter activity interaction Z-score,[5]; [16],-0.113 ± 0.12
same,promoter activity interaction Z-score,[5]; [17],-0.00251 ± 0.13
same,promoter activity interaction Z-score,[5]; [18],0.294 ± 0.093
same,promoter activity interaction Z-score,[5]; [19],0.367 ± 0.26
same,promoter activity interaction Z-score,[5]; [20],0.0789 ± 0.17
same,promoter activity interaction Z-score,[5]; [22],-0.00598 ± 0.3
same,promoter activity interaction Z-score,[5]; [21],0.987 ± 0.11
same,promoter activity interaction Z-score,[6]; [7],-0.752 ± 0.08
same,promoter activity interaction Z-score,[6]; [8],-0.242 ± 1.3
same,promoter activity interaction Z-score,[6]; [9],-0.5 ± 0.78
same,promoter activity interaction Z-score,[6]; [10],-0.5485 ± 0.0052
same,promoter activity interaction Z-score,[6]; [11],0.445 ± 0.35
same,promoter activity interaction Z-score,[6]; [12],0.287 ± 1.1
same,promoter activity interaction Z-score,[6]; [13],-0.164 ± 0.15
same,promoter activity interaction Z-score,[6]; [14],-0.317 ± 0.33
same,promoter activity interaction Z-score,[6]; [15],-0.711 ± 0.13
same,promoter activity interaction Z-score,[6]; [16],-0.75 ± 0.79
same,promoter activity interaction Z-score,[6]; [17],0.238 ± 0.13
same,promoter activity interaction Z-score,[6]; [18],0.385 ± 1.6
same,promoter activity interaction Z-score,[6]; [19],1.24 ± 0.17
same,promoter activity interaction Z-score,[6]; [20],-1.22 ± 0.056
same,promoter activity interaction Z-score,[6]; [22],0.356 ± 0.69
same,promoter activity interaction Z-score,[6]; [21],0.0431 ± 0.49
